ERa SRC1 pot – enhances coactivator binding to human estrogen receptor alpha | P03372 | TR-FRET ERalpha-LBD/SRC-Cy5 coactivator binding, 2 h; 100 = basal binding, no effect | coactivator binding (% of control), % at 25.6 µM | hit rate 1.3% among 86,000; in the data active means activity above about 200%;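 further: binding measured in presence of low estradiol as agonist stimulus; 0% = peptide alone without receptor and 100% = receptor with peptide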
Target sequence (P03372 whole entry, looked up, the tested form may be a part): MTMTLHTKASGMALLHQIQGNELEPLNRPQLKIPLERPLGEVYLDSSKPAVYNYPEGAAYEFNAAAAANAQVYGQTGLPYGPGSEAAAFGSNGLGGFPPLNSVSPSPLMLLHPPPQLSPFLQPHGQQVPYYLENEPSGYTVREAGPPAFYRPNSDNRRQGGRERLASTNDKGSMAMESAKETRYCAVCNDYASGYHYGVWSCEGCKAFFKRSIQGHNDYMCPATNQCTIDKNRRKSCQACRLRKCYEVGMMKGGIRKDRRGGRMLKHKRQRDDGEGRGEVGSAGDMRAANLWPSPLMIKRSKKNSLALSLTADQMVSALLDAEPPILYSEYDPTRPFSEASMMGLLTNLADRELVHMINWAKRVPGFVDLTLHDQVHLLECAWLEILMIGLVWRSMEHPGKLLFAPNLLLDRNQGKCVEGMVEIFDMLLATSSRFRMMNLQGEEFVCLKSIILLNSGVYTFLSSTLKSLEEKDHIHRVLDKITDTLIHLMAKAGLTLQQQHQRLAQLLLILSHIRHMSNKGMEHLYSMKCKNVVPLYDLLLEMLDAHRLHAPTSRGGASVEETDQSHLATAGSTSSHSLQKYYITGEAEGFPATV
MRP-1 activ – activators of MRP-1 | hit rate 0.61% among 140,000 | H69AR cells + doxorubicin, viability rescue, CellTiter-Glo | AID 799 | viability increase, % at 10 µM;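 active means viability gain under doxorubicin at or above a set limit, the compound median plus 3 SD, cut at about 4.7% in these data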;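 further: MRP-1 overexpressing cells given doxorubicin 25 µM after compound pretreatment; 18-22 h compound pretreatment then 72 h with doxorubicin before readout; 0% = doxorubicin-only wells and 100% = vehicle-treated cells without doxorubicin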
ERa SRC1 inh – blocks coactivator binding to human estrogen receptor alpha; P03372; TR-FRET ER-alpha LBD / SRC-1 peptide, estradiol-bound; inhibition, % at 25.6 µM; hit rate 1.7% among 86,000; in the data active means inhibition above about 50%;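 further: 0% = receptor plus peptide control and 100% = peptide only without receptor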
MRP reversal – compounds reversing MRP-mediated drug resistance; H69AR cells + 2 uM doxorubicin, CellTiter-Glo, 72 h; differential viability (reversal), % at 10 µM; hit rate 0.04% among 85,000; AID 602;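 active means viability drop by adding the cancer drug above about 55%, with treated viability meeting a 40% cutoff, limit read from the data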;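 further: viability without doxorubicin minus viability with 2 µM doxorubicin for each compound; larger differential means the compound sensitizes cells more to doxorubicin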
ERb SRC1 inh – ER-beta (human) coactivator binding inhibition; Q92731; TR-FRET ER-beta LBD / SRC1-Cy5 peptide binding; receptor agonist-loaded with 1 µM estradiol; inhibition, % at 25.6 µM; hit rate 1.3% among 86,000;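 active means compounds whose percent inhibition of the receptor-coactivator binding signal exceeds about 50% in the single-dose screen, limit read from the data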;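 further: 0% = receptor plus peptide wells without compound and 100% = peptide-only wells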
Smad3 inh – inhibitors of human Smad3 transcription factor binding. P84022. hit rate 0.29% among 88,000. TR-FRET Smad3/Dy647-FoxH1 peptide binding, europium anti-His. inhibition, % at 25 µM. AID 630;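 active means compounds that reduce the energy-transfer binding signal between the protein and its labelled peptide by more than half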;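 further: 0% = Smad3 plus labelled peptide maximal FRET and 100% = peptide-only background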
The depositor's hits bear a star; [ ] = remark or other dose. Only some compounds are listed: those with a hit (about 2.9% of all), similar ones and a draw of the others.

What do the screens show for `Cc1cc(C)n(-c2nc(N(c3ccccc3)c3ccccc3)nc(-n3nc(C)cc3C)n2)n1`?
ERa SRC1 pot: 128.9; MRP-1 activ: -0.8; ERa SRC1 inh: 32.9; MRP reversal: 2.8; ERb SRC1 inh: 12.6; Smad3 inh: 1.0

How did CSc1nc(-c2ccccc2)nc2[nH]ccc(=O)c12 do in these assays?
ERa SRC1 pot: 317.0*; ERa SRC1 inh: 51.6*[fluorescence artefact?]; MRP reversal: -9.6; ERb SRC1 inh: 24.9; Smad3 inh: -5.6

Results for O=C(NCc1cccnc1)C1c2ccccc2C(=O)N1Cc1ccco1 (centres undefined) ?
ERa SRC1 pot: 92.7; MRP-1 activ: -1.4; ERa SRC1 inh: 0.1; MRP reversal: 6.8; ERb SRC1 inh: 51.0*[fluorescence artefact?]; Smad3 inh: 11.9

What do the screens show for `Cn1c(SCC(=O)Nc2cccc3ccccc23)nc(O)cc1=O`?
MRP-1 activ: -1.4

How did CCCCCn1c(=O)[nH]c2cc(C(=O)NCc3ccc4c(c3)OCO4)ccc2c1=O do in these assays?
ERa SRC1 pot: 141.3; MRP-1 activ: -5.2; ERa SRC1 inh: 60.5*[fluorescence artefact?]; MRP reversal: -10.9; ERb SRC1 inh: 49.4; Smad3 inh: -10.5

Results for CCN(CC)c1ccc2cc(-c3nnc(-c4ccccc4)o3)c(=O)oc2c1 ?
ERa SRC1 pot: 193.5; MRP-1 activ: 2.5; ERa SRC1 inh: 48.0; MRP reversal: -20.6; ERb SRC1 inh: 31.7; Smad3 inh: -5.3

What do the screens show for `N#Cc1c(N)nc(SCC(=O)NC2CCCCC2)c(C#N)c1-c1ccc(Cl)cc1`?
ERa SRC1 pot: 121.8; MRP-1 activ: -5.3; ERa SRC1 inh: 65.5*[fluorescence artefact?]; MRP reversal: 7.8; ERb SRC1 inh: 51.4*[fluorescence artefact?]; Smad3 inh: 7.2

What do the screens show for `COc1ccc(CNc2nc(NCc3ccc(OC)cc3)n(S(C)(=O)=O)n2)cc1`?
ERa SRC1 pot: 107.2; MRP-1 activ: 5.1*; ERa SRC1 inh: -7.1; MRP reversal: 11.3; ERb SRC1 inh: -5.4; Smad3 inh: 7.7

Results for OC[C@@H]1O[C@H](n2cnc3c(/C=C(\O)c4ccccc4)ncnc32)[C@H](O)[C@H]1O ?
Smad3 inh: 1.7

Results for O=C(NCc1ccco1)c1cc2ccccc2c(=O)o1 ?
ERa SRC1 pot: 67.3; MRP-1 activ: -4.3; ERa SRC1 inh: 57.1*; MRP reversal: -3.6; ERb SRC1 inh: 47.4; Smad3 inh: 3.5

How did Cc1cc2c(=O)n(Cc3ccco3)c(SCC(=O)N3CCCc4ccccc43)nc2s1 do in these assays?
ERa SRC1 pot: 105.5; MRP-1 activ: -1.8; ERa SRC1 inh: 7.3; MRP reversal: 8.5; ERb SRC1 inh: -0.9; Smad3 inh: 7.7

Results for CCc1ccccc1NC(=O)CSc1nc2c(c(-c3ccco3)c1C#N)CCCC2 ?
ERa SRC1 pot: 300.8*[fluorescence artefact?]; MRP-1 activ: -1.0; ERa SRC1 inh: 10.4; MRP reversal: 2.4; ERb SRC1 inh: 10.9; Smad3 inh: -13.9

How did COC(=O)C1=C(O)/C(=C\c2ccc(CNC(=O)C(=O)Nc3ccc(C)c(C)c3)o2)N=C1C do in these assays?
ERa SRC1 pot: 42.0; MRP-1 activ: -0.7; ERa SRC1 inh: 73.8*; MRP reversal: -23.8; ERb SRC1 inh: 41.4; Smad3 inh: 0.2

Results for NC(=O)N[C@H](CC(=O)O)C(=O)O ?
Smad3 inh: 0.7

What do the screens show for `C[C@@]12CC[C@@H]3[C@H](CCC4=CC(=O)CC[C@]43C)[C@H]1CC[C@H]2C(=O)COS(=O)(=O)c1ccc(Br)cc1`?
Smad3 inh: 1.6

What do the screens show for `CCN(CC)C(=O)c1sc(NC(=O)c2ccoc2C)c(C(=O)OC)c1C`?
ERa SRC1 pot: 90.5; MRP-1 activ: -0.3; ERa SRC1 inh: -12.3; MRP reversal: 6.8; ERb SRC1 inh: 0.2; Smad3 inh: -4.5

What do the screens show for `c1cncc(-c2nc(-c3ccco3)cs2)c1`?
ERa SRC1 pot: 83.5; MRP-1 activ: 0.6; ERa SRC1 inh: 5.2; MRP reversal: 12.4; ERb SRC1 inh: 60.4*[fluorescence artefact?]; Smad3 inh: 1.7

Results for COC(=O)c1ccc(Cn2cnc3c(sc4nc(N5CCOCC5)c5c(c43)CCCC5)c2=O)o1 ?
ERa SRC1 pot: 202.6*; MRP-1 activ: -3.7; ERa SRC1 inh: 10.4; MRP reversal: -0.3; ERb SRC1 inh: 36.1; Smad3 inh: -5.4

How did COc1ccc(CCNC(=O)CSc2nnc(-c3ccc(F)cc3)c3ccccc23)cc1OC do in these assays?
MRP-1 activ: -3.2

What do the screens show for `O=C(Nc1ccc(N=Nc2ccccc2)c(NC(=O)C2CCCO2)c1)C1CCCO1` (centres undefined)?
MRP-1 activ: -0.8

What do the screens show for `CC(C)Cn1c(=O)c(C(=O)Nc2cnccn2)c(O)c2ccccc21`?
ERa SRC1 pot: 106.2; MRP-1 activ: -0.7; ERa SRC1 inh: -2.0; MRP reversal: 2.8; ERb SRC1 inh: -6.8; Smad3 inh: -5.4

Results for COC(=O)c1ccc2c(=O)n(CCN3CCOCC3)c(SCC(=O)C(C)(C)C)nc2c1 ?
ERa SRC1 pot: 786.4*[fluorescence artefact?]; MRP-1 activ: -4.6; ERa SRC1 inh: 9.5; MRP reversal: 8.4; ERb SRC1 inh: 3.7; Smad3 inh: -1.5

Source: PubChem
